The full data set covers some 8,800 targets. This sample favours those with a hit. About 0.5% of all pairs of compound and target were hits.
What was measured:
Test in all cases: log2 fold change, soluble protein after heating vs DMSO (PISA); higher = thermal stabilisation; K562 lysate, 10 uM; active = over 0.2 and 3.5 SD of the protein, either way, in both replicates (recomputed)
erlotinib = compound: C#Cc1cccc(Nc2ncnc3cc(OCCOC)c(OCCOC)cc23)c1 [erlotinib]
Procedure, shortened: (§1)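 K562 pellets were dounce-homogenised in PBS pH 7.4 containing 1 mM MgCl2, and the crude extract, at 1 mg/mL protein, was exposed to 10 μM compound for 30 min. Aliquots were heated for 3 min across 48°C-58°C, pooled, brought to 0.5% NP-40 at 4°C and spun at 21,000xg for 90 min, with the supernatant taken as soluble protein. TMTpro 16plex LC-MS/MS with equalised channel sums quantified that protein. Values are log-two fold changes in thermal stability relative to solvent controls, taken from duplicates.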

[1] = compound: C/C(=N\NC(=O)C1=CC(=CC=C1)S(=O)(=O)N2CCOCC2)/C3=C(C=CC(=C3)Cl)O
Procedure, shortened: as §1

[2] = compound: C1=CC(=CC=C1C2=NC3=C(N2)C=C(C=C3)C(=O)N)OC4=CC=C(C=C4)Cl
Procedure, shortened: as §1

[3] = compound: C1=CC2=C(C=CC(=C2)/C=C\3/C(=O)NC(=NCC4=CC=CS4)S3)N=C1
Procedure, shortened: as §1

[4] = compound: C1=CC2=NC=CN=C2C=C1/C=C/3\C(=O)NC(=O)S3
Procedure, shortened: as §1

[5] = compound: C1=CC=C(C=C1)C2=NC(=C(N2)C3=CC=NC=C3)C4=CC(=C(C=C4)Cl)O
Procedure, shortened: as §1

[6] = compound: C1=CC=C2C(=C1)C3=NNC4=CC=CC(=C43)C2=O
Procedure, shortened: as §1

[7] = compound: C1CCN(C1)C(=O)NC2=CC=CC(=C2)NC3=NC=C(C(=N3)NCCC4=CN=CN4)Br
Procedure, shortened: as §1

[8] = compound: C1CN(CCC1(CC2=CC=C(C=C2)Cl)N)C3=NC=NC4=C3C=CN4
Procedure, shortened: as §1

IRAK-1-4 Inhibitor I = compound: C1COCCN1CCN2C3=CC=CC=C3N=C2NC(=O)C4=CC(=CC=C4)[N+](=O)[O-] [IRAK-1-4 Inhibitor I]
Procedure, shortened: as §1

Measured: log2 fold change

MED14 (UniProt O60244)
inactive: erlotinib -0.012 | [1] 0.018 | [2] 0.008 | [3] 0.027 | [4] 0.015 | [5] 0 | [6] -0.066 | [7] -0.014 | [8] -0.042 | IRAK-1-4 Inhibitor I 0.005

MED12 isoform 2 (UniProt Q93074)
inactive: erlotinib 0.007 | [1] -0.037 | [2] 0 | [3] 0.009 | [4] 0.008 | [5] 0.004 | [6] -0.025 | [7] -0.013 | [8] 0.011 | IRAK-1-4 Inhibitor I -0.035

MBD2 (UniProt Q9UBB5)
UniProt Q9UBB5, sequence (Q9UBB5 whole entry, looked up): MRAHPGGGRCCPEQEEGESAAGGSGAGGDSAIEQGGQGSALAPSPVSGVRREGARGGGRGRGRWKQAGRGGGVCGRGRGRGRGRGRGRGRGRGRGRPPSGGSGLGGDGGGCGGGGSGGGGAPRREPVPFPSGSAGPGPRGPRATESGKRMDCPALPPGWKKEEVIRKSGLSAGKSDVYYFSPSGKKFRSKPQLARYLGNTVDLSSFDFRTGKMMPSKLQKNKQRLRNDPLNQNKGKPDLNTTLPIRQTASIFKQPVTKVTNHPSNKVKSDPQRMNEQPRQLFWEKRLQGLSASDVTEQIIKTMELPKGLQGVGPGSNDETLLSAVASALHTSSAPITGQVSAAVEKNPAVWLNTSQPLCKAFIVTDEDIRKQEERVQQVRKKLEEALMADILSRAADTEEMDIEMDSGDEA
inactive: erlotinib 0.013 | [1] -0.933 | [2] -0.003 | [3] 0.05 | [4] -0.016 | [5] 0.094 | [6] 0.023 | [7] -0.069 | [8] -0.011 | IRAK-1-4 Inhibitor I 0.016

MAST2 (UniProt Q6P0Q8)
active: [4] -0.588
inactive: erlotinib 0.044 | [1] -0.054 | [2] 0.142 | [3] 0.003 | [5] -0.03 | [6] 0.099 | [7] 0.038 | [8] -0.046 | IRAK-1-4 Inhibitor I 0.073

MGST1 (UniProt P10620)
UniProt P10620, sequence (P10620 whole entry, looked up): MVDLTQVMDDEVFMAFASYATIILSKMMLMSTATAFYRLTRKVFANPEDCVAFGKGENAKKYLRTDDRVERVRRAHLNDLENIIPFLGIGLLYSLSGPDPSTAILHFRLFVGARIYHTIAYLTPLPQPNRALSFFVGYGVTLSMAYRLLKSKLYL
inactive: erlotinib -0.041 | [1] -0.068 | [2] 0.016 | [3] -0.051 | [4] 0.024 | [5] -0.031 | [6] -0.036 | [7] -0.07 | [8] 0.089 | IRAK-1-4 Inhibitor I 0.067

MRPL12 (UniProt P52815)
inactive: erlotinib 0.046 | [1] -0.02 | [2] -0.013 | [3] 0.041 | [4] -0.015 | [5] -0.015 | [6] 0.014 | [7] -0.007 | [8] 0.077 | IRAK-1-4 Inhibitor I -0.029

MRPL10 isoform 2 (UniProt Q7Z7H8)
inactive: erlotinib -0.032 | [1] 0 | [2] 0.043 | [3] 0.022 | [4] -0.141 | [5] -0.002 | [6] -0.016 | [7] -0.062 | [8] 0.015 | IRAK-1-4 Inhibitor I 0.014

KIF15 (UniProt Q9NS87)
inactive: erlotinib 0.004 | [1] 0.025 | [2] -0.01 | [3] 0.011 | [4] -0.019 | [5] 0.048 | [6] -0.054 | [7] -0.04 | [8] -0.019 | IRAK-1-4 Inhibitor I -0.012

MARK2 (UniProt E9PC69)
inactive: erlotinib 0.095 | [1] 0.132 | [2] 0.026 | [3] 0.056 | [4] -0.017 | [5] 0.024 | [6] -0.246 | [7] -0.18 | [8] -0.084 | IRAK-1-4 Inhibitor I -0.076

LIMS1 isoform 3 (UniProt P48059)
UniProt P48059, sequence (P48059 whole entry, looked up): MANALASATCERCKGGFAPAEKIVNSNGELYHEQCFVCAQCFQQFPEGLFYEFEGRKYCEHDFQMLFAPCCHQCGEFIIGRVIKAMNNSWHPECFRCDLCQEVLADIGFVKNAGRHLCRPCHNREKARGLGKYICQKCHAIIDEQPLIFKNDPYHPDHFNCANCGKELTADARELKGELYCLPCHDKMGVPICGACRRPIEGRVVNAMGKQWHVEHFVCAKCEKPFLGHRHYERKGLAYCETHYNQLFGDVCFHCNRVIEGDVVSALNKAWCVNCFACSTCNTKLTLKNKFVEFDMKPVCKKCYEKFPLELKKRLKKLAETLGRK
inactive: erlotinib -0.004 | [1] -0.034 | [2] 0.014 | [3] 0.009 | [4] -0.008 | [5] 0.004 | [6] 0.094 | [7] 0.003 | [8] -0.017 | IRAK-1-4 Inhibitor I -0.024

METTL2A (UniProt Q96IZ6)
inactive: erlotinib 0.023 | [1] -0.009 | [2] -0.026 | [3] 0.037 | [4] 0 | [5] -0.018 | [6] -0.026 | [7] 0.002 | [8] 0.166 | IRAK-1-4 Inhibitor I 0.042

MAPK3 (UniProt P27361)
inactive: erlotinib 0 | [1] 0.02 | [2] 0 | [3] -0.025 | [4] 0.031 | [5] 0.01 | [6] 0.052 | [7] 0.021 | [8] 0.055 | IRAK-1-4 Inhibitor I 0.049

KNOP1 (UniProt Q1ED39)
UniProt Q1ED39, sequence (Q1ED39 whole entry, looked up): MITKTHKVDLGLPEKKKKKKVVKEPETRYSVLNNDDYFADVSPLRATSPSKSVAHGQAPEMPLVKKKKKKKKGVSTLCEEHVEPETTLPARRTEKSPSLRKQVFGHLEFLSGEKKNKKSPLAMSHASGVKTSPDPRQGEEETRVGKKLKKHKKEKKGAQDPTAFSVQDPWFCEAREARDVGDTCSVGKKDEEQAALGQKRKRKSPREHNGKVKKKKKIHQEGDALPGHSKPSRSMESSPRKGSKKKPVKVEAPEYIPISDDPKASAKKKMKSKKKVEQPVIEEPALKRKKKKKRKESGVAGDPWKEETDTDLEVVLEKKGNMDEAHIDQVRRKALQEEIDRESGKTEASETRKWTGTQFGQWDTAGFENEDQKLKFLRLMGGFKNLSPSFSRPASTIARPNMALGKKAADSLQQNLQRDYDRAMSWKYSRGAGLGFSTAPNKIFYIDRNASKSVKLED
inactive: erlotinib -0.018 | [1] -0.011 | [2] -0.006 | [3] -0.176 | [4] 0.019 | [5] 0.008 | [6] 0.109 | [7] -0.128 | [8] 0.118 | IRAK-1-4 Inhibitor I 0.123

MAP4 isoform 5 (UniProt P27816)
inactive: erlotinib -0.086 | [1] 0.041 | [2] -0.251 | [4] -0.035 | [5] -0.019 | [6] 0.121 | [7] -0.05 | [8] 0.026 | IRAK-1-4 Inhibitor I 0.112
active: [3] -0.495

MON2 isoform 5 (UniProt Q7Z3U7)
inactive: erlotinib 0.031 | [1] -0.031 | [2] -0.018 | [3] 0.019 | [4] 0.001 | [5] -0.016 | [6] -0.021 | [7] 0.012 | [8] 0.04 | IRAK-1-4 Inhibitor I 0.009

MORC3 (UniProt Q14149)
inactive: erlotinib 0.02 | [1] -0.047 | [2] -0.005 | [3] 0.01 | [4] -0.025 | [5] 0.034 | [6] -0.033 | [7] -0.029 | [8] 0.002 | IRAK-1-4 Inhibitor I -0.011

KIF4B (UniProt Q2VIQ3)
inactive: erlotinib -0.018 | [1] -0.035 | [2] -0.017 | [3] 0.032 | [4] -0.005 | [5] 0.034 | [6] 0.004 | [7] -0.003 | [8] -0.027 | IRAK-1-4 Inhibitor I -0.061

MMS19 isoform 8 (UniProt Q96T76)
inactive: erlotinib 0.026 | [1] -0.019 | [2] -0.016 | [3] -0.02 | [4] -0.009 | [5] 0.011 | [6] -0.099 | [7] 0.01 | [8] 0.034 | IRAK-1-4 Inhibitor I 0.004

MDM2 isoform 11 (UniProt Q00987)
inactive: erlotinib 0.108 | [1] -0.039 | [2] 0.037 | [3] -0.071 | [4] 0.021 | [5] 0.084 | [6] 0.04 | IRAK-1-4 Inhibitor I 0.151

KIFC3 isoform 6 (UniProt Q9BVG8)
UniProt Q9BVG8, sequence (Q9BVG8 whole entry, looked up): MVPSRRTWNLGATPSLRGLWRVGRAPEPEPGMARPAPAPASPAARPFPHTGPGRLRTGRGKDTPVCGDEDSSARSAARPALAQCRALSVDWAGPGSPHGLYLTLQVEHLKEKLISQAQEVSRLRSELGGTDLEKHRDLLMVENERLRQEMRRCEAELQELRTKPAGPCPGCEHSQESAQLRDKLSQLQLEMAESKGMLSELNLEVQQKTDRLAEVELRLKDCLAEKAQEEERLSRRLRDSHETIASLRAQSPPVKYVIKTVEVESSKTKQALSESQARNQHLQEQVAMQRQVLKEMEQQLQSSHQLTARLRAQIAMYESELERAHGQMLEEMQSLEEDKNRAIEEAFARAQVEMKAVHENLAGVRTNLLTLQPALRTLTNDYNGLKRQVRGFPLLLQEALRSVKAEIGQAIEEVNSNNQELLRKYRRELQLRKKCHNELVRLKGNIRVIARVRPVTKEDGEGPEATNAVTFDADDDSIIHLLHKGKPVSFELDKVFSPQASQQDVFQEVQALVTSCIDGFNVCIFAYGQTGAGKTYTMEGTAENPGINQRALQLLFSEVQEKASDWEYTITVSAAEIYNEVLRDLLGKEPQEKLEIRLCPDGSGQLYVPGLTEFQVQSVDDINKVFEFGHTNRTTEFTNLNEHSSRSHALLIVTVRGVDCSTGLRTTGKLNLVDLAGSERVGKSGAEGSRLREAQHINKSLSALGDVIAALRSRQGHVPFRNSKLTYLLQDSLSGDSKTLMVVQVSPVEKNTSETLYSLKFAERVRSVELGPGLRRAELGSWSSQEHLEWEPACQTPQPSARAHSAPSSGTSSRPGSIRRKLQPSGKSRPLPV
inactive: erlotinib 0.091 | [1] 0.069 | [2] 0.14 | [3] 0.004 | [4] 0.076 | [6] -0.077 | [7] -0.103 | [8] 0.158

LZTR1 (UniProt Q8N653)
inactive: erlotinib 0.051 | [1] 0.099 | [2] -0.018 | [3] -0.015 | [4] 0.022 | [5] -0.005 | [6] -0.071 | [7] 0.066 | [8] 0.106 | IRAK-1-4 Inhibitor I 0.08

MINK1 (UniProt Q8N4C8)
inactive: erlotinib 0.057 | [1] 0.058 | [2] -0.059 | [3] 0.135 | [4] 0.045 | [5] -0.141 | [6] 0 | [7] 0.016 | [8] -0.037 | IRAK-1-4 Inhibitor I 0.061

MAP4K4 isoform 3 (UniProt O95819)
UniProt O95819, sequence (O95819 whole entry, looked up): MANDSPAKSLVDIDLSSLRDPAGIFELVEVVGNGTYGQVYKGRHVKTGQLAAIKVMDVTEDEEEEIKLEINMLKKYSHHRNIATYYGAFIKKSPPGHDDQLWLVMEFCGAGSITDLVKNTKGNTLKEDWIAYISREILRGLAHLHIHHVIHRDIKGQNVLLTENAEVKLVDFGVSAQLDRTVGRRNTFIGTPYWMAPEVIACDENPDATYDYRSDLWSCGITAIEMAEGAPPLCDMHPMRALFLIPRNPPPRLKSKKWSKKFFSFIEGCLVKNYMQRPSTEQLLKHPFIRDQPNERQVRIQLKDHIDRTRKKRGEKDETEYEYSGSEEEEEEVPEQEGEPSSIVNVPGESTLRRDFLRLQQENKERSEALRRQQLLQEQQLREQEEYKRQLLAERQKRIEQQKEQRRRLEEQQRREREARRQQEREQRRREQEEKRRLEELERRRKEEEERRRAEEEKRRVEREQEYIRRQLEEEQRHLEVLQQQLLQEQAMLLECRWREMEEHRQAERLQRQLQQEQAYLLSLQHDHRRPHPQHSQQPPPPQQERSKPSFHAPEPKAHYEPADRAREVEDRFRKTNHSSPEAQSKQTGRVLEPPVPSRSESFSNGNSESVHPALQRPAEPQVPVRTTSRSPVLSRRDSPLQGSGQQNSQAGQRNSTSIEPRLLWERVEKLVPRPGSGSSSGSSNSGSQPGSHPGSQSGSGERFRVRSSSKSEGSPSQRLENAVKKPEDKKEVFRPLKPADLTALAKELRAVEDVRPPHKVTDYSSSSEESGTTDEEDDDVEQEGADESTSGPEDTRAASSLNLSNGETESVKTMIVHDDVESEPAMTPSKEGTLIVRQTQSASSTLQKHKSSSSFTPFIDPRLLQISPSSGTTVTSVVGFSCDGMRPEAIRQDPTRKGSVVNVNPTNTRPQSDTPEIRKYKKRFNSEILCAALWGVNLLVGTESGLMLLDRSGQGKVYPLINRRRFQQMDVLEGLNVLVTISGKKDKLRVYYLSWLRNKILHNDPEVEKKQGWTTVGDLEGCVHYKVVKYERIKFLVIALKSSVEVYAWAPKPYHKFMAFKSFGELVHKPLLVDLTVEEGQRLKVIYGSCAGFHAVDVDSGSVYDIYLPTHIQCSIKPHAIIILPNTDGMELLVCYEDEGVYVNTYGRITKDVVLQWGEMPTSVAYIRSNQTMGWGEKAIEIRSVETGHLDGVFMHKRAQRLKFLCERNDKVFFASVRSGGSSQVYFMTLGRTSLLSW
inactive: erlotinib -0.003 | [1] -0.025 | [2] 0.099 | [3] 0.038 | [4] -0.027 | [5] -0.093 | [6] -0.077 | [7] 0.008 | [8] -0.011 | IRAK-1-4 Inhibitor I 0.059

MACO1 (UniProt Q8N5G2)
active: [6] -0.336
inactive: erlotinib -0.072 | [1] -0.009 | [2] -0.005 | [3] -0.161 | [4] 0.062 | [5] -0.022 | [7] 0 | [8] 0.012 | IRAK-1-4 Inhibitor I 0.022

MAD2L1BP isoform 3 (UniProt Q15013)
UniProt Q15013, sequence (Q15013 whole entry, looked up): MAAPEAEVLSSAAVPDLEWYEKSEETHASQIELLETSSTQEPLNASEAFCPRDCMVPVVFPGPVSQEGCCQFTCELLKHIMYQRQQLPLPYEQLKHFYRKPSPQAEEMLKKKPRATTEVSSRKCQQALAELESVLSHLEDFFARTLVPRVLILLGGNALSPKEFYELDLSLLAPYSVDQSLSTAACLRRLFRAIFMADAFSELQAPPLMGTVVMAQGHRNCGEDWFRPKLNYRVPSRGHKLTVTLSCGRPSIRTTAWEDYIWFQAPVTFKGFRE
active: [8] 0.263
inactive: erlotinib 0.067 | [1] -0.081 | [2] 0.002 | [3] 0.078 | [4] -0.015 | [5] 0.005 | [6] 0.063 | [7] -0.029 | IRAK-1-4 Inhibitor I -0.002

KIF22 (UniProt Q14807)
UniProt Q14807, sequence (Q14807 whole entry, looked up): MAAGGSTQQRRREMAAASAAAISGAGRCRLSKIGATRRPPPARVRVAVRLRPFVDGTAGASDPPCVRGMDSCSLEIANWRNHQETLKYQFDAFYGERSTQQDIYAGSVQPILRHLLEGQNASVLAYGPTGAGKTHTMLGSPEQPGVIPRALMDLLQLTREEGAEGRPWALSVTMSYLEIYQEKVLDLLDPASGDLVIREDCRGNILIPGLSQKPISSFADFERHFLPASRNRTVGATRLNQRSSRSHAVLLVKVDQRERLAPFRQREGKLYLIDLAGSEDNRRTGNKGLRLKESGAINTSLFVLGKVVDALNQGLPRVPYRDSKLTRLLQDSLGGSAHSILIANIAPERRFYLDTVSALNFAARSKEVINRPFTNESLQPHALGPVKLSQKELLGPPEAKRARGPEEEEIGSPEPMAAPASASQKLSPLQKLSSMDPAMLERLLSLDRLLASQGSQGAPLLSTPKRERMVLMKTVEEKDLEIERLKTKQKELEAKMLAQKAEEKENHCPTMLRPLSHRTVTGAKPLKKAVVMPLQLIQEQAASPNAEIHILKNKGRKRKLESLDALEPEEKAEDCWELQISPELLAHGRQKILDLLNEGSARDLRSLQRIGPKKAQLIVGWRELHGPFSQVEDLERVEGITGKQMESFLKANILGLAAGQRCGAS
inactive: erlotinib 0.012 | [1] -0.074 | [2] 0.076 | [3] -0.147 | [4] -0.007 | [5] -0.063 | [6] -0.123 | [7] 0.026 | [8] 0.05 | IRAK-1-4 Inhibitor I 0.06

MCMBP isoform 2 (UniProt Q9BTE3)
inactive: erlotinib 0.084 | [1] 0.027 | [2] 0.282 | [3] -0.168 | [4] -0.156 | [5] -0.051 | [6] -0.411 | [7] 0.024 | [8] 0.055 | IRAK-1-4 Inhibitor I -0.016

MCMBP (UniProt Q9BTE3)
inactive: erlotinib 0.038 | [1] 0.069 | [2] 0.024 | [3] 0.063 | [4] 0.01 | [5] -0.017 | [6] 0.001 | [7] -0.023 | [8] 0.072 | IRAK-1-4 Inhibitor I 0

MAPKAPK5 (UniProt Q8IW41)
UniProt Q8IW41, sequence (Q8IW41 whole entry, looked up): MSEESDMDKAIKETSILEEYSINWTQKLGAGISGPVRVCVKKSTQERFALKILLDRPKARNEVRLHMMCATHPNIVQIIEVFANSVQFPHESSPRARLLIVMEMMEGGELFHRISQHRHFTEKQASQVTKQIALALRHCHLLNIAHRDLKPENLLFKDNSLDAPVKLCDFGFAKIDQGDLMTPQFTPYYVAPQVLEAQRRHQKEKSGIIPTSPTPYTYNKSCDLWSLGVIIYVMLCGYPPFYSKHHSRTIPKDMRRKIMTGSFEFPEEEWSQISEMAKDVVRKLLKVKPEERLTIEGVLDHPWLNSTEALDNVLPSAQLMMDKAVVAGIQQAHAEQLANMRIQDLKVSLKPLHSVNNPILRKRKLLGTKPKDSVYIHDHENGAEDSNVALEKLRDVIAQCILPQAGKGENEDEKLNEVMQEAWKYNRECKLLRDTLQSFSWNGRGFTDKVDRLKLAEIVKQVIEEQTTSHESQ
inactive: erlotinib -0.058 | [1] -0.045 | [2] 0.016 | [3] 0.12 | [4] 0.007 | [5] -0.024 | [7] 0.035 | [8] 0.031 | IRAK-1-4 Inhibitor I -0.049
active: [6] 0.276

LRPPRC (UniProt P42704)
inactive: erlotinib 0.04 | [1] 0.028 | [2] -0.02 | [3] 0.048 | [4] 0.067 | [5] -0.004 | [6] -0.017 | [7] -0.012 | [8] 0.006 | IRAK-1-4 Inhibitor I 0.006

Reference: the supplement of paper PMC10849652
